Test results: paper PMC7862700, “An all-to-all approach to the identification of sequence-specific readers for epigenetic DNA modifications on cytosine”

How the values were obtained:
Assay in all cases: DAPPL (digital affinity profiling via proximity ligation, sequencing); 10 mM Tris-HCl pH 7.5, 50 mM NaCl, 1 mM DTT, 4% glycerol, room temperature, 30 min; GST-TFs on glutathione beads, 16-mer random dsDNA library, 0.1% formaldehyde crosslink after washing; high values mean tight binding
FEV = target: T1, FEV (Homo sapiens, UniProt Q99581 1-238); settings: protein: recombinant; tags: N-terminal GST; dsDNA, one strand shown
T1 sequence: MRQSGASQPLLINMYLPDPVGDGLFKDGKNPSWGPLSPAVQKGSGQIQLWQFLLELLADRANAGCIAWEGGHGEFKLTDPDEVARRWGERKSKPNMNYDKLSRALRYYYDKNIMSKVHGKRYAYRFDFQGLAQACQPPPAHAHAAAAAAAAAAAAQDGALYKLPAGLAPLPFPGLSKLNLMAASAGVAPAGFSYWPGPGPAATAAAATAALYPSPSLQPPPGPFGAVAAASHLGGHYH
Summary of the method: (§1)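 Human transcription factors fused to GST were expressed in yeast, captured on glutathione beads, given DNA barcodes and pooled with a GST-only negative control. Pools were incubated with 200 nmole of a 16-mer random double-stranded DNA library in Tris/NaCl/DTT/glycerol buffer at room temperature for 30 min. They were then washed, crosslinked with 0.1% formaldehyde, proximity-ligated (BsaI/T4 ligase, 1 h, 37 °C), PCR-amplified and sequenced on an Illumina NextSeq500. Binding signal is each 6-mer's read frequency for a factor divided by its frequency for the GST control.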

ETV5 = ETV5 (Homo sapiens, UniProt P41161 1-510); settings: protein: recombinant; tags: N-terminal GST; dsDNA, one strand shown
Summary of the method: as §1

HSF1 = HSF1 (Homo sapiens, UniProt Q00613 1-529); settings: protein: recombinant; tags: N-terminal GST; chain copies: 3; dsDNA, one strand shown
Summary of the method: as §1

SPIC = target: T2, SPIC (Homo sapiens, UniProt Q8N5J4 1-248); settings: protein: recombinant; tags: N-terminal GST; dsDNA, one strand shown
T2 sequence: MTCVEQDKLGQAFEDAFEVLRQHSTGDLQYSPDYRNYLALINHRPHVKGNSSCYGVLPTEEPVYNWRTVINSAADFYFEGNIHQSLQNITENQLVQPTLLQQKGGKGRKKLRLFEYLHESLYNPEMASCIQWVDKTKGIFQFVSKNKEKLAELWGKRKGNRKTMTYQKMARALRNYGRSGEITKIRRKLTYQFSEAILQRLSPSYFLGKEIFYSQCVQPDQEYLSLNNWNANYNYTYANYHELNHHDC
Summary of the method: as §1

ELF4 = ELF4 (Homo sapiens, UniProt Q99607 1-663); settings: protein: recombinant; tags: N-terminal GST; dsDNA, one strand shown
Summary of the method: as §1

ELK4 = target: T3, ELK4 (Homo sapiens, UniProt P28324-2 1-405); settings: protein: recombinant; tags: N-terminal GST; dsDNA, one strand shown
T3 sequence: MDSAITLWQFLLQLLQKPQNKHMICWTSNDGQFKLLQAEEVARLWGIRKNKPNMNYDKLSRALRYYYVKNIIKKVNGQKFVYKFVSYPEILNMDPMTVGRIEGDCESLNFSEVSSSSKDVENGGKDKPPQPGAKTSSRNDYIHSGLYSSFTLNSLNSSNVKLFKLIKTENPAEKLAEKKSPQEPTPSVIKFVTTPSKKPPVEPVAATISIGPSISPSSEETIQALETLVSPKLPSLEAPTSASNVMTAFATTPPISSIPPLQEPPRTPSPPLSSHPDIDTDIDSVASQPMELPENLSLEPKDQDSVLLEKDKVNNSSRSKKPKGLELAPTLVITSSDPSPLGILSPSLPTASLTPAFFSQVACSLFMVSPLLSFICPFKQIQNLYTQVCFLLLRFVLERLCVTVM
Summary of the method: as §1

ETV2 = target: T4, ETV2 (Homo sapiens, UniProt O00321 1-342); settings: protein: recombinant; tags: N-terminal GST; dsDNA, one strand shown
T4 sequence: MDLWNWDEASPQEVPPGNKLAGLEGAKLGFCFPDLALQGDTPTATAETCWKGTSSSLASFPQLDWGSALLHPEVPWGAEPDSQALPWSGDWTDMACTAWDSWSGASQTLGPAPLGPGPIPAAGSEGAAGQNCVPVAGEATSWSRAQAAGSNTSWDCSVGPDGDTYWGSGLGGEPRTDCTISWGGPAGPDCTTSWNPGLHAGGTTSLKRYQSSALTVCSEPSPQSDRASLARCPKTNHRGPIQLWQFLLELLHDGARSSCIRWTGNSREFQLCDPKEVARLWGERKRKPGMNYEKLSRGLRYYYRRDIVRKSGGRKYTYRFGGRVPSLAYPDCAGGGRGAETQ
Summary of the method: as §1

ELF3 = target: T5, ELF3 (Homo sapiens, UniProt P78545 1-371); settings: protein: recombinant; tags: N-terminal GST; dsDNA, one strand shown
T5 sequence: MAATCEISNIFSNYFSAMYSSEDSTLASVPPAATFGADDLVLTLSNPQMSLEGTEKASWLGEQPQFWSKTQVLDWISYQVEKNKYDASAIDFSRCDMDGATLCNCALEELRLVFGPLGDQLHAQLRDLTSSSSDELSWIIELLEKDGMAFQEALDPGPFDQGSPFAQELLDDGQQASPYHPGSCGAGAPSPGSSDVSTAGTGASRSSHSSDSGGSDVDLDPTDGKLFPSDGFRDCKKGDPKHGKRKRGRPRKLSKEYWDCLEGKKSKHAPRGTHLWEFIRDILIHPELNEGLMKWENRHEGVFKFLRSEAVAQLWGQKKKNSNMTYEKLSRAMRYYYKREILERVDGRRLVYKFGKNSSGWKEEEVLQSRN
Summary of the method: as §1

CRX = CRX (Homo sapiens, UniProt O43186 1-299); settings: protein: recombinant; tags: N-terminal GST; dsDNA, one strand shown
Summary of the method: as §1

ETV1 = ETV1 (Homo sapiens, UniProt P50549 1-477); settings: protein: recombinant; tags: N-terminal GST; dsDNA, one strand shown
Summary of the method: as §1

ERF = target: T6, ERF (Homo sapiens, UniProt P50548 1-548); settings: protein: recombinant; tags: N-terminal GST; dsDNA, one strand shown
T6 sequence: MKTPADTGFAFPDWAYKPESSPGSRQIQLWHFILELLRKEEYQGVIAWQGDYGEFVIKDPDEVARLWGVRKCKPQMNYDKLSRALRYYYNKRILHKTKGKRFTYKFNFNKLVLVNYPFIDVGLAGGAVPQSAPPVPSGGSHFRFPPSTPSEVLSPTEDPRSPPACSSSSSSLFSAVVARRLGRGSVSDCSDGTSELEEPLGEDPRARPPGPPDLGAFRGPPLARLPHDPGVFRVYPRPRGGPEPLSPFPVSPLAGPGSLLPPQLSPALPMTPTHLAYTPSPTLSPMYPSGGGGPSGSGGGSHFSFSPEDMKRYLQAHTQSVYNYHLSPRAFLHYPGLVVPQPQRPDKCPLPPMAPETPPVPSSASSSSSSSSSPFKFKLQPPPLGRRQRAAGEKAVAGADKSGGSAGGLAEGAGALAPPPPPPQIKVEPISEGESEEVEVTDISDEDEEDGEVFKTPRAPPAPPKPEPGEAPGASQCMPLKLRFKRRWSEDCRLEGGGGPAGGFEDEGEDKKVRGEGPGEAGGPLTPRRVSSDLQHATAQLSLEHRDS
Summary of the method: as §1

ETV3L = target: T7, ETV3L (Homo sapiens, UniProt Q6ZN32 1-361); settings: protein: recombinant; tags: N-terminal GST; dsDNA, one strand shown
T7 sequence: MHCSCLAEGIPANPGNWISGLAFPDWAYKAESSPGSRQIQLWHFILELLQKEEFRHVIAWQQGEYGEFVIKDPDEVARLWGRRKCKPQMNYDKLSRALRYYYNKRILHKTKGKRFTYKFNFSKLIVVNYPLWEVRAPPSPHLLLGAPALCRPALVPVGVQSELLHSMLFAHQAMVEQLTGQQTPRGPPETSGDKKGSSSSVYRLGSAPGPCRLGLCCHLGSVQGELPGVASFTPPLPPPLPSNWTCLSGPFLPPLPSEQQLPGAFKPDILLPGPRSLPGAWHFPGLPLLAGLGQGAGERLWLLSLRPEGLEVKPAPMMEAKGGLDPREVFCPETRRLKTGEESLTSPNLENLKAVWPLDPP
Summary of the method: as §1

ETS2 = target: T8, ETS2 (Homo sapiens, UniProt P15036 1-469); settings: protein: recombinant; tags: N-terminal GST; dsDNA, one strand shown
T8 sequence: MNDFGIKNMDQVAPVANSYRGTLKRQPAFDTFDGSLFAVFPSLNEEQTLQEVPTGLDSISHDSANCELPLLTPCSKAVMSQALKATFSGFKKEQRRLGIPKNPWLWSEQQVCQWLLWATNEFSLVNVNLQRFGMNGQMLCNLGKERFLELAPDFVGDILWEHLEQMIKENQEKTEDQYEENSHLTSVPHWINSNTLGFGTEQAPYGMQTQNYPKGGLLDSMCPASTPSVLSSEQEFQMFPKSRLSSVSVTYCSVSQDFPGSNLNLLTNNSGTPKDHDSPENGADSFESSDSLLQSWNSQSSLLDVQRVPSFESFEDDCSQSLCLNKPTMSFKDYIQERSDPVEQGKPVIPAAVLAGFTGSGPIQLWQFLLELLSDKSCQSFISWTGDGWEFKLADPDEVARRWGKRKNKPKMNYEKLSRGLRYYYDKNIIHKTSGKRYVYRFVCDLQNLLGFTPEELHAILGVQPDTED
Summary of the method: as §1

SPDEF = target: T9, SPDEF (Homo sapiens, UniProt O95238 1-335); settings: protein: recombinant; tags: N-terminal GST; dsDNA, one strand shown
T9 sequence: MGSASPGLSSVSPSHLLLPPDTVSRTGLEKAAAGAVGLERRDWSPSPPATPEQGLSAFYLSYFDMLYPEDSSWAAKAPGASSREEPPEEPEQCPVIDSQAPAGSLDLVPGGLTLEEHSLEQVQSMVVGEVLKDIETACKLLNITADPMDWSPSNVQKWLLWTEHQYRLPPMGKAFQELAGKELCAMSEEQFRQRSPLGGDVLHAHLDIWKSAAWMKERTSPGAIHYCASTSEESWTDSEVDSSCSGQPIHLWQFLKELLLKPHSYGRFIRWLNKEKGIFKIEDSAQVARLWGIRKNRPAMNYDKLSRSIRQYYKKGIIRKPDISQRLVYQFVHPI
Summary of the method: as §1

ETV7 = target: T10, ETV7 (Homo sapiens, UniProt Q9Y603 1-341); settings: protein: recombinant; tags: N-terminal GST; dsDNA, one strand shown
T10 sequence: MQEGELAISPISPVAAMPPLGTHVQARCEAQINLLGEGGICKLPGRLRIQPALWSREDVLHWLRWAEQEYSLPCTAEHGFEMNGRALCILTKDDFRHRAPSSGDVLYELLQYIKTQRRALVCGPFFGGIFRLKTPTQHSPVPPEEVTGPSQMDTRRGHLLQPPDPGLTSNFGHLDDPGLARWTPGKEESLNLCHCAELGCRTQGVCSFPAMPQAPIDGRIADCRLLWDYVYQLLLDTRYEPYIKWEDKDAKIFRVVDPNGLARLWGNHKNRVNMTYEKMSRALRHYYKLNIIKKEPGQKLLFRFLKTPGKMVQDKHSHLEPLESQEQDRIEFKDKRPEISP
Summary of the method: as §1

ELF5 = target: T11, ELF5 (Homo sapiens, UniProt Q9UKW6-2 1-255); settings: protein: recombinant; tags: N-terminal GST; dsDNA, one strand shown
T11 sequence: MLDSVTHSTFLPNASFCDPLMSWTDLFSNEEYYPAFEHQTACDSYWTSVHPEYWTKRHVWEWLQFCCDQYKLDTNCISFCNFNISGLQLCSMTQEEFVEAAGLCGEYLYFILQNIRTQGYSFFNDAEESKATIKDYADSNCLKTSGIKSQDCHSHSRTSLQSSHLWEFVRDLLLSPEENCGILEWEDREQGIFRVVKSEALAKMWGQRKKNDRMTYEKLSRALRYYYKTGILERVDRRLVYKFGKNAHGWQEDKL
Summary of the method: as §1

ETV3 = target: T12, ETV3 (Homo sapiens, UniProt P41162-2 1-143); settings: protein: recombinant; tags: N-terminal GST; dsDNA, one strand shown
T12 sequence: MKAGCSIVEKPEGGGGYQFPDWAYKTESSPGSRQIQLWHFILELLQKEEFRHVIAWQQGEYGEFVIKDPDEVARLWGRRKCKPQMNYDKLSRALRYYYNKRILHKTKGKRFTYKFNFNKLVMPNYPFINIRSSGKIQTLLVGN
Summary of the method: as §1

ETV6 = ETV6 (Homo sapiens, UniProt P41212 1-452); settings: protein: recombinant; tags: N-terminal GST; dsDNA, one strand shown
Summary of the method: as §1

Sequence of ELF4 (Q99607 whole entry): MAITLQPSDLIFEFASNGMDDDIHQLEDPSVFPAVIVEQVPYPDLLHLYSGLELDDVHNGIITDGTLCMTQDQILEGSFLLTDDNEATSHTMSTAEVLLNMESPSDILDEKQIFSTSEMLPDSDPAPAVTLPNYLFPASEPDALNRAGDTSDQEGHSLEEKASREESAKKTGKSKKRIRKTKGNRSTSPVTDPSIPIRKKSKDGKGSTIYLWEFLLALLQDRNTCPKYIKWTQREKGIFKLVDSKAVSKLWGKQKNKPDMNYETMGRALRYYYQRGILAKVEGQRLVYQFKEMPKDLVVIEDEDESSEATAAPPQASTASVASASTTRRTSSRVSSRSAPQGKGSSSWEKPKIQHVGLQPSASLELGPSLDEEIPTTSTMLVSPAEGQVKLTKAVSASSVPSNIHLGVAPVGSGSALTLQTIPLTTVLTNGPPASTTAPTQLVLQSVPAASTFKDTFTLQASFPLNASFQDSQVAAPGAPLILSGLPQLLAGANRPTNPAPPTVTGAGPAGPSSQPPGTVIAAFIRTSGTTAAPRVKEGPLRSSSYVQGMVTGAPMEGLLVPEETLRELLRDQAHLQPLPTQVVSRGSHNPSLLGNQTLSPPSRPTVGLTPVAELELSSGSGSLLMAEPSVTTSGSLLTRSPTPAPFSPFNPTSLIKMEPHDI
Sequence of CRX (O43186 whole entry): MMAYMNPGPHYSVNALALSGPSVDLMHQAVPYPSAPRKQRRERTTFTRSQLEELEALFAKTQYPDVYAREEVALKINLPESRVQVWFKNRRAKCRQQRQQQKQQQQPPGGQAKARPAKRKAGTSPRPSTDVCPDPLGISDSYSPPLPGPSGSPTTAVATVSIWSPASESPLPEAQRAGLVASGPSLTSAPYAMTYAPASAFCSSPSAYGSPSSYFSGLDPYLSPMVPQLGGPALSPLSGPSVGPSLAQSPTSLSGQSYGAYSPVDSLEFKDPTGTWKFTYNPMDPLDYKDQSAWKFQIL
Sequence of HSF1 (Q00613 whole entry): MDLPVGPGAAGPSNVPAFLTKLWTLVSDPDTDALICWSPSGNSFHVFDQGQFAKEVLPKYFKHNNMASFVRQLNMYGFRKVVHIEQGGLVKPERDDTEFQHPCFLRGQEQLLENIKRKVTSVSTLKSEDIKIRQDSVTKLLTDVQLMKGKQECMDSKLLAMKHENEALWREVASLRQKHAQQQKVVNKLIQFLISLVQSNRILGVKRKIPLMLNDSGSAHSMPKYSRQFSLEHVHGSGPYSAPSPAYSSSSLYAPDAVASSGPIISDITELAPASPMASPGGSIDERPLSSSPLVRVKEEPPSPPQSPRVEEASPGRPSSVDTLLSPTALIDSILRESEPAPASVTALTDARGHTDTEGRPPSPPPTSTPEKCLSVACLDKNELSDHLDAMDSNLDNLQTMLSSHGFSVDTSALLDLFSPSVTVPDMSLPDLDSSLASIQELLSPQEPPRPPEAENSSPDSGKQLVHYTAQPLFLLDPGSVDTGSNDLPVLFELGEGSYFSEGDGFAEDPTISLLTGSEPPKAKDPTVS
Sequence of ETV1 (P50549 whole entry): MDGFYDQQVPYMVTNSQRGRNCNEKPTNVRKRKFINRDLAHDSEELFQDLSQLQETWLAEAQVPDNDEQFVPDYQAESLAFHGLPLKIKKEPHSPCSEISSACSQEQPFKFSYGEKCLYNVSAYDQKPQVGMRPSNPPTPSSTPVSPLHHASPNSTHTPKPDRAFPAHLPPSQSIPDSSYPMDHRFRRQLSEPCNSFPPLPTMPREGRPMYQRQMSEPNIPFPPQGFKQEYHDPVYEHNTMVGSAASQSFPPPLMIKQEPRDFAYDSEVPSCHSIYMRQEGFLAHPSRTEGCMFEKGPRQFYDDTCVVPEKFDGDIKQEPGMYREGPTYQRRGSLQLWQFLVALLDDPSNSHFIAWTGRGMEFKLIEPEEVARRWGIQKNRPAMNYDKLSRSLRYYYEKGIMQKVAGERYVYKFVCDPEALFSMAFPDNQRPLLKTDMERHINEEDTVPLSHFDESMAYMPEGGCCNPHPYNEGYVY
Sequence of ETV6 (P41212 whole entry): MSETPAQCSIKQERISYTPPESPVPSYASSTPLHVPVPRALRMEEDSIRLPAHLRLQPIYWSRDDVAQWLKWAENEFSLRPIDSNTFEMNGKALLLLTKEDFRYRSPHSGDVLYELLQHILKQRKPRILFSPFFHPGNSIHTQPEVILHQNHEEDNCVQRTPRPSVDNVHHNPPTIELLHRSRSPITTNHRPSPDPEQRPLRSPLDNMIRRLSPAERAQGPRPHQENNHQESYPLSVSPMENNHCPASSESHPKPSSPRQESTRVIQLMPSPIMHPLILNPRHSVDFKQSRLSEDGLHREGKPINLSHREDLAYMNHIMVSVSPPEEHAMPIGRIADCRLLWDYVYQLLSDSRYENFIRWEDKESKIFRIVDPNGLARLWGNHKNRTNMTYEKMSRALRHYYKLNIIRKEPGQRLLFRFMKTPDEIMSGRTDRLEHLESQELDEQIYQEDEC
Sequence of ETV5 (P41161 whole entry): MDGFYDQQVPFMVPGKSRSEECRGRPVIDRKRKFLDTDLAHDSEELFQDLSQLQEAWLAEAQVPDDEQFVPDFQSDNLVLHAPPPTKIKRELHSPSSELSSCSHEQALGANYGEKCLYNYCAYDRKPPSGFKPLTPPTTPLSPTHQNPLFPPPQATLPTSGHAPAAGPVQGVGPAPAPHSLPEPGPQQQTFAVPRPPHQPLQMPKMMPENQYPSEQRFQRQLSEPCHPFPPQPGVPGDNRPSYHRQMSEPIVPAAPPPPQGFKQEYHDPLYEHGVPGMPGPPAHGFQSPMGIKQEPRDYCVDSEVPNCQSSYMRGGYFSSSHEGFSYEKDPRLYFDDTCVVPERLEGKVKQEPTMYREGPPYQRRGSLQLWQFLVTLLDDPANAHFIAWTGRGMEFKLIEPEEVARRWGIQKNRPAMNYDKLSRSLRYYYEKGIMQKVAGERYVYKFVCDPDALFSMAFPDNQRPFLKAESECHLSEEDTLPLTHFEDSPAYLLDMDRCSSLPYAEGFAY

## ATGCTC
FEV
  binding signal: 1.39 fold enrichment (6-mer frequency, TF over GST control)
ETV5
  binding signal: 1.41 fold enrichment (6-mer frequency, TF over GST control)
HSF1
  binding signal: 1.43 fold enrichment (6-mer frequency, TF over GST control)
SPIC
  binding signal: 1.47 fold enrichment (6-mer frequency, TF over GST control)
ELF4
  binding signal: 1.46 fold enrichment (6-mer frequency, TF over GST control)
ELK4
  binding signal: 1.32 fold enrichment (6-mer frequency, TF over GST control)
ETV2
  binding signal: 1.37 fold enrichment (6-mer frequency, TF over GST control)
ELF3
  binding signal: 1.47 fold enrichment (6-mer frequency, TF over GST control)
CRX
  binding signal: 1.38 fold enrichment (6-mer frequency, TF over GST control)
ETV1
  binding signal: 1.42 fold enrichment (6-mer frequency, TF over GST control)
ERF
  binding signal: 1.33 fold enrichment (6-mer frequency, TF over GST control)
ETV3L
  binding signal: 1.51 fold enrichment (6-mer frequency, TF over GST control)
ETS2
  binding signal: 1.42 fold enrichment (6-mer frequency, TF over GST control)
SPDEF
  binding signal: 1.43 fold enrichment (6-mer frequency, TF over GST control)
ETV7
  binding signal: 1.37 fold enrichment (6-mer frequency, TF over GST control)
ELF5
  binding signal: 1.38 fold enrichment (6-mer frequency, TF over GST control)
ETV3
  binding signal: 1.35 fold enrichment (6-mer frequency, TF over GST control)
ETV6
  binding signal: 1.44 fold enrichment (6-mer frequency, TF over GST control)
